PubChem BioAssay (NCI)
The panel holds about 83,000 compounds, 20% with a hit somewhere; the sample as a whole holds those more often.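 In brief: 96-well plates, 48 h treatment, single concentration, percent growth endpoint.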 Values without a mark were called inactive. The source made the active and inactive calls. Rule for the calls: active = growth percent below 10; inactive = the rest.

The molecules below were run on HL-60(TB) leukemia (assay: NCI-60 one-dose screen, 48 h (100 = growth as untreated, 0 = no growth, -100 = all killed)). Conditions: 10 µM unless noted.

Point of comparison: `Cc1nc2c(nnn2-c2ccccc2)c2nc(-c3ccccc3)oc(=O)c12`, growth 109%. Against it:
- O=C1CCC23OC(C(O)c4ccccc4N12)C1C(Br)=NOC13 (stereo unspecified) — lower, 96%
- CC/C(=C(/c1ccc(Cl)cc1)c1ccc(OCCN2CCCCC2)cc1)c1ccc(OC)cc1 — lower, 24%
- COc1ccc2[nH]cc(/C=C3/C(=O)Nc4ccc(Cl)cc43)c2c1 — lower, 53.4%
- CCOC(=O)/C=C1\S/C(=N\Nc2ccc([N+](=O)[O-])cc2[N+](=O)[O-])N(Cc2ccccc2)C1=O — lower, 76.3%
- Cc1ccc(S(=O)(=O)OCC(=O)Nc2ccc(C(=O)O)c(O)c2)cc1 — lower, 60.4%
- CCOC(=O)CCN(c1c(Cl)ssc1=O)C(C)C — lower, 101%
- COc1ccc(OC2=CC(=O)c3ccc(C)nc3C2=O)cc1 — lower, 52.1%
- CC(C)(C)C1CCC(=NO)CC1 (stereo unspecified) — higher, 110%
- COc1ccc2nc3cc(Cl)ccc3c(NCCNCC(C)O)c2c1 (stereo unspecified) — lower, 21.8%
- Cc1cc(O)c2cc3c(O)c(O)ccc3cc2c1 — lower, 82.7%
- CC(Oc1ccc(C(=O)O)cc1C(F)(F)F)c1ccc(Oc2ccccc2)cn1 (stereo unspecified) — lower, 101%
- Cc1cc(-c2noc(C(F)(F)F)n2)ccc1N1CCN(c2cc(C(=O)N(C)C)no2)CC1 — lower, 49.7%
- CC(=O)N(CC(O)CO)c1c(I)c(C(=O)NCCO)c(I)c(C(=O)NCC(O)CO)c1I (stereo unspecified) — lower, 92.2%
- CSc1ccc2c(c1)N(CCC1CCCCN1C)c1ccccc1S2 (stereo unspecified) — lower, 86.1%
- CC[C@H](Nc1nc(N)nc(C)c1C#N)c1nc2cccc(NCCCCCC(=O)NO)c2c(=O)n1-c1ccccc1 — lower, 39.7%
- COC(=O)c1nc(-c2ccccc2)oc1S(=O)(=O)N1CCCC(C)C1 (stereo unspecified) — lower, 15%
- Cc1ccc2nc(-c3ccc(C(=O)NNC(=S)Nc4ccccc4)cc3)[nH]c2c1 — lower, 98%
- COc1cc(N=Nc2ccc(N)cc2)c(OC)cc1N=Nc1ccccc1.[Cl][Zn][Cl] — lower, 73.5%
- C#CCNC(=O)[C@H](Cc1ccccc1)NC(=O)[C@]12CC[C@@H](C(=C)C)[C@@H]1[C@H]1CC[C@@H]3[C@@]4(C)CCC(=O)C(C)(C)[C@@H]4CC[C@@]3(C)[C@]1(C)CC2 — lower, 33%
- COc1ccc2c(c1)nc(N)c1c3cc(OC)c(OC)cc3cn21 — lower, 23.1%
- COc1cc2c3c(c1O)-c1ccccc1[C@@H]1OC(=O)N(CC2)[C@H]31 — higher, 112%
- O=C(NCCCNS(=O)(=O)c1ccc(Cl)cc1)Nc1ccc(-n2cc(-c3ccncc3)c(-c3ccc(Cl)c(O)c3)n2)cc1 — lower, 16.3%
- C[C@@H]1CC2C3C[C@H](F)C4=CC(=O)C=C[C@]4(C)[C@@]3(F)[C@@H](O)C[C@]2(C)[C@@]1(O)C(=O)CO (stereo partly specified) — lower, 99.1%
- CC(O)CNC(Cc1ccccc1)c1ccc2c(c1)OCO2 (stereo unspecified) — lower, 96.3%
- O=C1/C(=C/c2ccc([N+](=O)[O-])cc2)COc2ccc(O)cc21 — lower, 50.9%
- CN(C)c1ccc(/C=N/NC(=O)CSc2nc3sc4c(c3c(=O)n2-c2ccccc2)CCCCC4)cc1 — lower, 86.8%

For `CCN(CC)CCN1c2nc3ccccc3cc2Sc2cc3ccccc3nc21`, the growth was -21.1% (active).
With `C=C(C)[C@@H]1CC[C@]2(C(=O)OC)CC[C@]3(C)[C@H](CC[C@@H]4[C@@](C)(CCc5nn[nH]n5)[C@H](C(=C)C)CC[C@]43C)[C@@H]12` the growth was -11% [100 µM] (active).
For `COc1ccc(Nc2cc(C)nc(NCCCNc3ccnc4cc(Cl)ccc34)n2)cc1`, the growth was -75.7% (active).
For `C=C1C(=O)O[C@H]2[C@H]1CC/C(COC(=O)CSCC(=O)OC/C1=C/CC[C@@]3(C)O[C@H]3[C@H]3OC(=O)C(=C)[C@@H]3CC1)=C\CC[C@@]1(C)O[C@@H]21`, the growth was -42% (active).
In the case of `O=C(N/N=C\c1cc(Br)cc(Br)c1O)N/N=C/c1cc(Br)cc(Br)c1O`, the growth is reported as 8.67% (active).
In the case of `CC(C)(C)c1ccc(C(=O)N/N=C/c2ccc(O)cc2O)cc1`, the growth is reported as 5.19% (active).
In the case of `COc1ccc2c(c1)[nH]c(=O)c1c3cc(OC)ccc3cn21`, the growth is reported as -8.1% (active).
For `Cc1oc2nc[nH]c(=O)c2c1C(=O)/C=C/c1ccc(Br)cc1`, the growth was -4.98% (active).
In the case of `[2H]C1([2H])CCN(C(=O)C2CC2)c2cc(NS(=O)(=O)c3ccc(-c4cccc(C(N)=O)c4)cc3)ccc21`, the growth is reported as -0.857% (active).
